Bioassay records as filed in PubChem.
Only some compounds are listed: those with a hit (about 3.3% of all), similar ones and a draw of the others.
Gli-Sufu antag: Gli-Sufu pathway antagonists, primary screen, luciferase luminescence, Sufu-KO-LIGHT cells, uHTS. inhibition, % at 5 µM. Sufu-KO-LIGHT fibroblasts, Gli luciferase reporter luminescence. AID 588413, 2011. 0.74% of 340,000 active;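 active = inhibition above about 55%, limit read from the data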;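 note: 0% = DMSO-treated cells and 100% = wells with medium but no cells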
Jurkat NFkB inh: inhibitors of induced NF-kB luciferase reporter, primary screen, TCR NF-kB activation inhibitor project, cell-based, luminescence, uHTS; Jurkat, PMA/ionomycin-induced NF-kB luciferase reporter; inhibition, % at 4 µM; 0.53% of 330,000 active; AID 435003, 2010; in the data active = inhibition above about 50%
esBAF inh: Bmi1 luciferase reporter increase in mESCs, primary screen, esBAF inhibitor project, mouse ES cells, Bmi1 luciferase knock-in, single point. 24 h; 100% = twice the neutral-well signal. reporter increase, % at 12.5 µM. 2% of 350,000 active. AID 602393, 2012; in the data active = activation above about 40%; inconclusive = no clear call, values can overlap the other calls;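 note: 0% = median of the plate's neutral control wells and 100% = double that signal; a rise in the Bmi1 reporter signal indicates esBAF inhibition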
697 NFkB inh: inhibitors of PMA/ionomycin-induced NF-kB reporter, 697 cells, primary screen, B-cell NF-kB inhibitor project, cell-based, luminescence, uHTS | 697 B-cell NF-kB luciferase reporter, 16 h | inhibition, % at 4 µM | 0.33% of 330,000 active | AID 435022, 2010; in the data active = inhibition above about 35%
SMARCA2 activ: SMARCA2 (BRM) function activators, primary screen, cell-based, luminescence, high throughput; activation, % at 9.1 µM; AID 652017, 2013; MG213 cells, MMTV-luciferase reporter, dexamethasone, overnight; 1% of 370,000 active; in the data active = activation above about 7.8%;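 note: 0% = vehicle wells and 100% = reference activator wells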
Starred values were filed as active, the others as inactive; ? = inconclusive; / = not tested or not shown.

SMILES | Gli-Sufu antag | Jurkat NFkB inh | esBAF inh | 697 NFkB inh | SMARCA2 activ
Cn1c(C(=O)NC2CCCCC2)cc2sccc21 | -53.4 | -76.2 | 42.5* | -84.2 | 1.6
O=C(c1ccco1)N1CCN(Cc2ccc(F)cc2Cl)CC1 | 10.6 | -34.3 | 45.9* | -48.7 | 3.0
Cc1ccc(O)c(N=Nc2ccccc2)n1 | 3.1 | -81.7 | 62.8* | -38.0 | 2.8
CN(C(=O)/C=C/c1ccc2c(c1)OCO2)c1ccccc1 | -29.1 | -29.3 | 53.0* | -47.6 | 1.4
O=C(N/N=C/c1ccc[nH]1)c1ccc([N+](=O)[O-])cc1 | -2.6 | 5.7 | / | 15.4 | 7.9*
O=C(Nc1nccs1)c1ccc(COc2ccccc2Br)o1 | -25.0 | -1.9 | 49.8* | -45.4 | 0.8
O=C(/C=C\N1CCOCC1)c1ccc(Br)cc1 | -7.1 | -30.1 | 46.6* | -37.1 | -0.8
Cc1cccc(-n2cnc(C(=O)NC3CCCCCC3)c2)n1 | -55.0 | -55.1 | 68.1* | -60.5 | 4.8
Cn1cc([N+](=O)[O-])c(C(=O)Nc2ccc3nc(-c4ccccc4)[nH]c3c2)n1 | -17.6 | -49.7 | ? | -18.3 | 6.2
O=C(COC(=O)c1cccc(S(=O)(=O)N2CCOCC2)c1)Nc1nc(-c2ccccc2Cl)cs1 | -15.6 | -15.1 | 52.0* | 0.0 | -1.0
C[C@@H]1CN([C@@H](C)CO)C(=O)Cc2cc(NC(=O)Nc3ccc(F)cc3)ccc2O[C@H]1CN(C)C(=O)Nc1ccc(F)cc1 | / | / | -2.5 | / | /
Cn1c(NCc2ccc3occc3c2)nc2cc(-c3cccc(C(F)(F)F)c3)sc2c1=O | / | / | 0.3 | / | -1.0
CC(=O)c1cccc(NC(=O)c2cc(-c3ccco3)on2)c1 | 6.0 | -52.9 | 22.7 | 20.0 | -0.1
CCC(=O)N[C@@H]1C=C[C@H](CC(=O)NCc2ccccc2F)O[C@@H]1CO | / | / | -3.8 | / | /
O=[N+]([O-])c1ccc(NN=Cc2ccccc2)nc1 | -108.0 | / | / | / | 4.7
Cc1c(Cl)cccc1Nc1nc(N)nc(CSc2ncccn2)n1 | -34.9 | -49.0 | 52.5* | -51.7 | 2.4
COc1ccc(C(=O)COC(=O)c2cccc(-n3cnnn3)c2)c(OC)c1 | -36.7 | -33.7 | 56.1* | -33.7 | 4.7
S=C(NN=C(c1ccccc1)c1ccccn1)N(Cc1ccccn1)Cc1ccccn1 | 69.0* | / | / | / | -0.4
COc1ccc(NC(=S)NC(=O)c2ccccc2Cl)cc1 | -40.3 | -15.2 | 61.9* | -31.9 | 0.0
N=c1n(CCN2CCCCC2)c2ccccc2n1CC(=O)c1cccc([N+](=O)[O-])c1 | 20.7 | 10.1 | 0.5 | -5.2 | 8.6*
COc1cccc(N2CCN(c3ncccn3)CC2)c1 | -39.0 | -36.5 | 43.3* | -19.0 | 3.1
CN1C(=O)c2cc(NC(=O)c3cccc(F)c3)ccc2OC[C@@H]2O[C@H](CC(=O)NCc3ccccc3)CC[C@@H]21 | / | / | 11.6 | / | /
COc1ccc(C(=O)c2ccc(Cl)cc2)cc1 | -32.7 | -27.3 | 45.8* | -30.1 | 1.1
Cc1cc(C(=O)COC(=O)c2ccc(O)cc2)c(C)n1CC1CCCO1 (stereo not given) | -20.9 | -21.0 | / | -59.3 | -0.4
CC(C)COC(=O)N(C)C[C@H]1OCc2ccccc2-c2c(n(C)c3ccccc23)C(=O)N([C@@H](C)CO)C[C@H]1C | / | / | 0.6 | / | /
SMILES | Gli-Sufu antag | Jurkat NFkB inh | esBAF inh | 697 NFkB inh | SMARCA2 activ
O=C(Nc1nc2ccccc2s1)c1c(F)cccc1Cl | -17.5 | -19.9 | 51.9* | -43.9 | 0.3
C[C@H](NC(=O)C[C@@H]1CC[C@H](NC(=O)Cc2ccccn2)[C@@H](CO)O1)c1ccccc1 | / | / | -5.5 | / | /
CN(C(=O)CSc1ccc2c(c1)OCCO2)c1ccccc1 | -38.1 | 4.2 | 60.5* | -24.9 | 1.3
Cc1ccc(S(=O)(=O)N(C)C[C@@H]2OCCCC[C@H](C)Oc3ccc(NC(=O)Nc4cccc5ccccc45)cc3C(=O)N([C@H](C)CO)C[C@H]2C)cc1 | / | / | -0.3 | / | /
O=C(NCc1ccccc1F)c1ccc2c(c1)OCO2 | -12.2 | -12.7 | 13.9 | 3.3 | -0.3
COc1cccc(C(=O)Nc2ccc3c(c2)C(=O)N(C)[C@H]2CC[C@H](CC(=O)NCCCN4CCOCC4)O[C@H]2CO3)c1 | / | / | 3.9 | / | /
O=C1OC2(CCCCC2)OC(=O)C1=CNc1ccc2c(c1)OCO2 | 6.6 | -4.8 | 56.6* | 5.6 | 3.1
c1ccc(-c2ccc3ccccc3n2)cc1 | -72.7 | -92.0 | 36.9 | -82.8 | -0.3
COc1ccccc1-c1nc(-c2ccc(C)nc2OC)no1 | -85.0 | -72.0 | 68.7* | -66.3 | 3.8
CC1=CC(=C(C#N)c2nc3ccccc3s2)C=C(C)N1c1ccc(F)cc1 | -7.7 | -38.6 | / | -32.9 | 5.0
COc1cccc(/C=C/C(=O)c2ccc[nH]2)c1 | -8.5 | -66.0 | 60.4* | -47.8 | 2.5
COc1ccccc1C(=O)Nc1ccc2c(c1)OC[C@@H](C)N(CC1CC1)C[C@H](C)[C@H](OC)CN(C)C2=O | / | / | -3.3 | / | /
CN(C[C@@H]1[C@@H](c2ccccc2)[C@H](CO)N1CC1CC1)C(=O)c1cccc(F)c1 | / | / | -8.1 | / | /
Cc1noc(C)c1NC(=O)NCC[C@@H]1CC[C@H](NC(=O)c2ccccc2)[C@H](CO)O1 | / | / | 1.0 | / | /
C[C@@H]1CN([C@H](C)CO)C(=O)c2ccccc2-c2ccccc2CO[C@@H]1CN(C)C(=O)c1ccccc1 | / | / | 5.1 | / | /
COc1ccccc1NC(=O)N[C@@H]1CC[C@@H](CC(=O)NCc2ccc(Cl)c(Cl)c2)O[C@H]1CO | / | / | 11.3 | / | /
CCOC(=O)C1(Cc2ccccc2)CCCN(C(=O)C=C(C)C)C1 (stereo not given) | 5.9 | -58.3 | 59.6* | -41.7 | 0.8
COc1ccc(C(=O)c2c3ccccc3[n+]([O-])n2CCC(N)=O)cc1 | -0.8 | 11.2 | 47.3* | 2.7 | 3.1
Fc1ccccc1CSc1ncnc2c1oc1ccccc12 | 5.9 | -1.8 | 41.7* | -18.1 | -3.3
COc1ccc(NC(=O)c2cc(F)c(F)cc2Cl)cc1Cl | -10.9 | -19.5 | 52.2* | -35.1 | 1.9
Cc1ccc(S(=O)(=O)NCC[C@H]2CC[C@H](NC(=O)Nc3cccc(F)c3)[C@@H](CO)O2)cc1 | / | / | 6.0 | / | /
Nc1nc(COC(=O)c2ccco2)nc(Nc2ccccc2)n1 | / | / | 47.8* | / | 1.7
N/C(=N\c1nc2ccccc2o1)NC(=O)c1ccc(Cl)cc1 | -15.1 | -25.9 | 5.3 | -17.5 | 1.1
COC(=O)c1ccc2nc(-c3ccc(C)cc3)c(Cc3cccc(F)c3)n2c1 | / | / | / | / | 7.9*
COc1ccc(NC(=O)CCCn2c(=O)oc3ccccc32)cc1Cl | -37.4 | -43.3 | / | -24.1 | 7.8*
O=C(NCc1ccco1)c1sc2cc(F)ccc2c1Cl | -21.4 | -23.8 | 52.8* | -43.1 | 3.5
Cc1ccc(Nc2nc(N)nc(COC(=O)c3ccc(Br)o3)n2)cc1 | -29.1 | -18.4 | 28.7 | -74.7 | 3.4
CC(=O)N(C[C@H]1N[C@H](CO)[C@H]1c1ccc(-c2ccc(F)cc2)cc1)C(C)C | / | / | -2.9 | / | /
CC(C)Cc1cc(C(=O)Nc2ccc(F)cc2F)no1 | -3.2 | -83.3 | 78.6* | 4.8 | 2.1
O=C(C[C@@H]1CC[C@H](NC(=O)c2cnccn2)[C@@H](CO)O1)NCc1ccccc1F | / | / | -2.5 | / | /
